PubChem BioAssay (Tox21)
Records with an inconclusive call do not appear. Values without a mark were called inactive. Calls of active or inactive are those of the source. The call rests on the fitted dose curve; in most records, active means well fitted inhibition curve with a large enough effect in the repeat runs; inconclusive means weak or mixed curves; inactive means no such curve, though single readings can be large or run the other way.

target: Cytochrome P450 2C9 (Homo sapiens) (UniProt P11712); assay: Cytochrome P450 Family 2 Subfamily C Member 9 (CYP2C9) small molecule antagonists: luciferase reporter qHTS assay (AID 1671198); details: P450-Glo CYP2C9 enzyme assay, luciferin luminescence; series mostly up to 115 µM; activity change, negative = inhibition: at the top concentration; further: nearly all actives have a fitted effect of over 50% in size
Summary of the method: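 CYP2C9 activity was measured with a P450-Glo proluciferin substrate. Enzyme–substrate mix was held with compound for 10 min at room temperature, then NADPH regeneration solution was added for 1 h at 37C. Luciferin product was read as luminescence.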
On the % scale 0 is the no-effect control and ±100 the full control effect; potency means the concentration at half of the fitted maximal effect.

Cytochrome P450 2C9 (Homo sapiens), sequence (P11712 whole entry, looked up): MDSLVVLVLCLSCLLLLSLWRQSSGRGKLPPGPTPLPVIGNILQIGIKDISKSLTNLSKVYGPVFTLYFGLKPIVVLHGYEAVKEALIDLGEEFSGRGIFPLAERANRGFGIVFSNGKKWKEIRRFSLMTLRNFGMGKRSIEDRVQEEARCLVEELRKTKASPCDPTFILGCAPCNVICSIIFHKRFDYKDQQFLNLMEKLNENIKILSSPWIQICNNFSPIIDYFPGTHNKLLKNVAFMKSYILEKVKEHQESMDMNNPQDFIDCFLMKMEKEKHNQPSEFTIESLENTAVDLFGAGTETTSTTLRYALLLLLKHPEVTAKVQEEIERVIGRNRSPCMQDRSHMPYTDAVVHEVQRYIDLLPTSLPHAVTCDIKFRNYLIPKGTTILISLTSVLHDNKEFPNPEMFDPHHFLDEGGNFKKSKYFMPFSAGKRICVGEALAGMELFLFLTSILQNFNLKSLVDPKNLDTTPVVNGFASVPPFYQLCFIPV

Compound | activity change, negative = inhibition | Potency
CC(=O)C=O | -0.404% | 
O=C1Nc2ccc(Cl)cc2[C@@](C#CC2CC2)(C(F)(F)F)O1 |  | 15.5 µM (active)
CCN(CC)CCOC(=O)C1(C2CCCCC2)CCCCC1 | 0.655% [at 53 µM] | 
CC(C)OC(=O)c1cc(C(=O)OC(C)C)cc([N+](=O)[O-])c1 |  | 0.84 µM (active)
CC(C)(c1cc(Br)c(OCCO)c(Br)c1)c1cc(Br)c(OCCO)c(Br)c1 |  | 4.38 µM (active)
Cc1cc2c(C(C)C)c(O)c(O)c(C=O)c2c(O)c1-c1c(C)cc2c(C(C)C)c(O)c(O)c(C=O)c2c1O |  | 34.7 µM (active)
N#CSCSc1nc2ccccc2s1 |  | 31.7 µM (active)
Cc1oc(-c2ccccc2)nc1CCOc1ccc(C[C@H](Nc2ccccc2C(=O)c2ccccc2)C(=O)O)cc1 |  | 20 µM (active)
CC(C(O)c1ccccc1)N(C)CCOC(c1ccccc1)c1ccccc1 (stereo not given) |  | 17.4 µM (active)
CN(C)CCCN1c2ccccc2Sc2ccc(C(F)(F)F)cc21 | 3.2% [at 53 µM] | 
Clc1cc(Cl)c(-c2c(Cl)c(Cl)cc(Cl)c2Cl)cc1Cl | 6.79% [at 53 µM] | 
COC(=O)NCCC[Si](OC)(OC)OC | -6% | 
O=C1NC2CCCCN2C12CCN(CCCN1c3ccccc3CCc3ccc(Cl)cc31)CC2 (stereo not given) | -23.9% [at 53 µM] | 
CC(NCCC(c1ccccc1)c1ccccc1)c1ccccc1 (stereo not given) |  | 15.5 µM (active)
CC=O | -12.1% | 
Cc1c(C)n(Cc2ccccc2)c2ccc(C(=O)OCCN(C)C)cc12 |  | 15.5 µM (active)
CC(C)c1cccc(C(C)C)c1N1C(=O)c2ccc(O)cc2C1=O |  | 12.6 µM (active)
O[C@@H](c1cc(C(F)(F)F)nc2c(C(F)(F)F)cccc12)[C@H]1CCCCN1 | 3.17% [at 53 µM] | 
CCOC(=O)C1=C(C)NC(C)=C(C(=O)OCC)C1c1ccccc1/C=C/C(=O)OC(C)(C)C |  | 1.1 µM (active)
Oc1ccc(-c2ccccc2)c(Cl)c1 |  | 35.6 µM (active)
CCCCCCOc1cc(C)c(O)c(C)c1C |  | 25.5 µM (active)
C[C@]12CC[C@H]3C(=CCc4cc(O)ccc43)[C@@H]1CCC2=O |  | 35.6 µM (active)
S=P(N1CC1)(N1CC1)N1CC1 |  | 19.3 µM (active)
CCCCCCC(C)Nc1ccc(Nc2ccccc2)cc1 (stereo not given) |  | 7.1 µM (active)
CCc1ccc(O)c(C(C)(C)C)c1 |  | 31.7 µM (active)
